From PubChem
JMJD2A Tudor: qHTS Assay for Inhibitors of JMJD2A-Tudor Domain | Lysine-specific demethylase 4A (Homo sapiens), O75164 | AlphaScreen JMJD2A-Tudor / H3K4me3 peptide binding | Potency, µM (doses to about 114 µM), without a hit: at the top dose activity change, negative = inhibition, actives largely listed as inhibitors | hit rate 4.4% among 390,000 | AID 504339, 2011; also: % is scaled to controls: 0 for no effect and ±100 for the full control effect; nearly all actives have a fitted effect of over 50% in size
GLS inh: qHTS for Inhibitors of Glutaminase (GLS); Glutaminase kidney isoform, mitochondrial (Homo sapiens), O94925; GLS enzymatic activity, qHTS titration; Potency, µM (titrated, usually from 45.5 µM), inactives show at the top dose activity change, negative = inhibition, hits mostly inhibitors; hit rate 0.21% among 410,000; also: % is scaled to controls: 0 for no effect and ±100 for the full control effect
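hKGA in 45 mM KH2PO4 (pH 8.2), 0.02% Tween-20 with compound, then 1mM L-Glutamine (stock as added) plus glutamate oxidase/HRP/Amplex red coupling mix. Fluorescence read initially and after 30 min at RT; signal change reflects glutamate formation.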
HP1b binding inh: HTS for Inhibitors of HP1-beta Chromodomain Interactions with Methylated Histone Tails; hit rate 0.56% among 390,000; Chromobox protein homolog 1 (Homo sapiens), P83916; AID 540317, 2011; AlphaScreen HP1-beta / biotin-H3K9me3 peptide binding; Potency, µM (highest dose often 114 µM), for the others: at the top dose activity change, negative = inhibition, actives largely listed as inhibitors; also: nearly all actives have a fitted effect of over 70% in size
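Compound inhibition of the preformed complex between 50 nM HP1-beta and 50 nM biotinylated H3K9me3 peptide was read by AlphaScreen. Buffer was PBS pH 7.4 with 0.01% Tween-20. Incubations ran 30 min at room temperature, with 10 ug/mL donor/acceptor beads.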
BAZ2B block: qHTS Assay for Inhibitors of BAZ2B | AlphaScreen BAZ2B-H3K14Ac peptide displacement | Bromodomain adjacent to zinc finger domain protein 2B (Homo sapiens), Q9UIF8 | hit rate 4.4% among 360,000 | Potency, µM (titrated, usually from 114 µM), for inactives: at the highest dose activity change, negative = inhibition, most hits filed as inhibitors; also: % is scaled to controls: 0 for no effect and ±100 for the full control effect; nearly all actives have a fitted effect of over 60% in size
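AlphaScreen luminescence quantifies BAZ2B engagement of H3K14Ac peptide; the protein and biotinylated peptide are both at 50 nM final, buffer PBS pH 7.4 with 0.01% Tween-20, all steps at room temperature.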
G9a block: qHTS Assay for Inhibitors of Histone Lysine Methyltransferase G9a | Histone-lysine N-methyltransferase EHMT2 (Homo sapiens), Q96KQ7 | G9a H3K9 monomethylation, AlphaScreen, 2 h | Potency, µM (top dose mostly 102 µM), without a hit: at the top dose activity, negative = inhibition, usual class: inhibitors | hit rate 8.8% among 350,000 | AID 504332, 2011; also: % is scaled to controls: 0 for no effect and ±100 for the full control effect; nearly all actives have a fitted effect of over 75% in size
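Quantitative HTS format: methyltransferase activity on a biotin-tagged H3K9 peptide is measured by AlphaScreen, using a rabbit anti-monomethyl-H3K9 antibody with streptavidin donor and anti-IgG acceptor beads. Final levels are 20 nM enzyme, 500 nM peptide, 20 uM SAM; 2 h RT.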
Active calls of the source: *; ? = inconclusive; . = no result shown; [ ] = remark or other dose. Only some compounds are listed: those with a hit (about 10% of all), similar ones and a draw of the others. Calls follow the shape of the dose curve; as a rule, active = well fitted curve in the direction sought with a large enough effect; inconclusive = small, poorly fitted or top-dose-only effect, or another doubt; inactive = no such curve, though single readings can be large; an effect the other way counts as inactive or inconclusive. Potency is read from the fitted curve at half-maximal effect.

SMILES | JMJD2A Tudor | GLS inh | HP1b binding inh | BAZ2B block | G9a block
CC[C@H](CO)Oc1cc(NCc2ccc(Cl)c(Cl)c2)c2ncn(C(C)C)c2c1 | 32µM* | 23% | -15% | . | .
Cc1nc2c(OCc3ccc(F)c(F)c3)cccn2c1N(C)C(=O)CCC1CCCC1 | . | -5% | . | . | .
CCCCn1c(N)c(N(CCOC)C(=O)c2ccc3c(c2)C(=O)N(c2ccccc2Cl)C3=O)c(=O)[nH]c1=O | -9% | 9% | 33% | . | .
COc1ccc(S(=O)(=O)NNC(=O)c2cccs2)cc1 | -9% | 37% | 27% | -12% | 45µM*
O=C(O)C(=O)/C(=C\c1cccc2ccccc12)c1ccc2ccccc2n1 | -18% | 41% | 43% | 4% | 8%
Cc1ccc(-n2ccnc2SCC(=O)N(CC(C)C)C2CCS(=O)(=O)C2)c(C)c1 (centres undefined) | 20µM* | ? | -18% | -30% | .
O=C(c1ccco1)n1c(=S)nc2ccccn21 | -27% | -22% | -25% | 6% | ?
COc1ccc2cc(-c3[nH]ncc3CN3CCCC3c3nonc3C)ccc2c1 (centres undefined) | 79µM* | 13% | 13% | ? | -33%
S=c1[nH]nc(COc2ccc3ccccc3c2)o1 | -23% | 41% | -15% | -34% | 0.89µM*
NC(=O)c1ccccc1NC(=O)CSC1=NCCS1 | -2% | 2% | 55% | -18% | 50µM*
COc1ccccc1Nc1nnc(SCc2cc(=O)n3cc(C)ccc3n2)s1 | -8% | 0% | 32% | -28% | 13µM*
Cc1ccc(-c2csc3ncnc(N4CCN(C)CC4)c23)cc1C | -34% | 5% | 18% | -38% | 2%
CN(C)c1ccc(C(=O)C(O)c2ccccc2Cl)cc1 (centres undefined) | -10% | 9% | 6% | . | .
CC12CCC(C(=O)NCc3ccccn3)(OC1=O)C2(C)C (centres undefined) | ? | 9% | 19% | 79µM* | ?
CCCCC(=O)NNC(=O)CC(=O)Nc1ccccc1C(=O)O | -12% | 4% | 16% | -11% | -1%
CC(C)(C)C(=O)c1c(N)[nH]c(C(=O)c2ccccc2)c1-c1ccc(Cl)cc1 | . | 61% | . | . | .
Cc1cc(=O)c(C(=O)Nc2cccc(N3CCCC3=O)c2)nn1-c1ccccc1F | -13% | -1% | 31% | -1% | 8%[12.7 µM]
c1csc(-c2nnc(N3CCCCCC3)c3ccccc23)c1 | 1.3µM* | 3% | ? | ? | 10µM*
CCOC(=O)c1c(O)cc(OC)cc1CCc1ccccc1 | 109% | 6% | 160% | . | .
COc1cccc(/C=N/Nc2ncc(C)c(=O)[nH]2)c1OC | -9% | 12% | 24% | -2% | 32µM*
Cc1ccc(S(=O)(=O)c2c(C)cc(C)nc2N2CCCCC2)cc1 | 34% | 3% | 81% | 6% | 97%
O=C(CCCc1nc(-c2ccccc2)no1)NCc1cccnc1 | -3% | -8% | 30% | -30% | ?
CC(=O)N1c2ccccc2CC1C(=O)N1CCN(c2ccccc2)CC1 (centres undefined) | ? | 9% | 17% | -1% | 20%[59 µM]
CC(=O)c1ccc(N2CC(C)(C)C2=O)cc1 | -15% | -1% | 7% | -3% | 0%
COCC(C)NCc1ccc(C)cc1C (centres undefined) | 4.5µM* | 4% | -27% | -33% | 11µM*
SMILES | JMJD2A Tudor | GLS inh | HP1b binding inh | BAZ2B block | G9a block
Cc1ccc2oc3c(c(=O)c2c1)C(c1ccc(O)cc1)N(CCCN(C)C)C3=O (centres undefined) | -3% | 7% | 23% | -18% | -6%[59 µM]
CCOC(=O)c1csc(N)c1-c1ccc([N+](=O)[O-])cc1 | ? | 1% | -28% | ? | 11µM*
CN(/N=C/c1cc([N+](=O)[O-])ccc1O)c1ccccc1 | -11% | 9% | 32% | -7% | 15%[59 µM]
COc1ccc(Nc2ccncc2[N+](=O)[O-])cc1 | -32% | 3% | 9% | ? | 15%[59 µM]
Cc1ccc2cccc(OC(=O)c3ccc4c(c3)OCCO4)c2n1 | ? | -8% | 27% | . | 8.9µM*
COc1ccc(NC(=O)c2cccnc2)c(OC)c1 | -15% | -10% | 20% | 1% | 2%[59 µM]
CC(C)OC(=O)CN1CCN(S(=O)(=O)c2cc(Cl)ccc2Cl)CC1 | -19% | 1% | 14% | 14% | -26%[12.7 µM]
CCOC(=O)C1=C(O)C(=O)NC(c2ccccc2)=C(OCC)C1 | -20% | -3% | 17% | -37% | 45µM*
Cc1nnc(SCC(=O)Nc2sc3c(c2C#N)CCCCC3)n1N | -14% | 17% | -13% | -23% | 14µM*
Oc1ccc(O)c(/C(=N/Nc2ccccc2)c2ccccc2)c1 | . | . | . | 45µM* | 1.3µM*
Cc1ccc(OCC(=O)NCc2ccc3c(c2)OCO3)c([N+](=O)[O-])n1 | ? | -21% | -17% | -13% | -36%
Cc1ccnc2nc(C(=O)Nc3nnc(-c4ccc(Cl)cc4)o3)nn12 | 18µM* | 33% | 29% | ? | ?
CCOC(=O)c1cc(NC(=O)COc2ccc([N+](=O)[O-])cc2)cc(C(=O)OCC)c1 | -22% | -8% | 20% | -1% | 0%[59 µM]
O=C(NCc1ccccn1)[C@H]1C[C@@H]1[C@H](NP(=O)(c1ccccc1)c1ccccc1)c1ccccc1 | -11% | -2% | 40% | -4% | -15%
COc1cc(NC(=S)NCCc2c[nH]c3ccccc23)c(OC)cc1Cl | ? | 15% | ? | ? | 45µM*
CCCCCC/C(=N\NS(C)(=O)=O)c1ccccc1 | -3% | 14% | 33% | 6% | ?
O=C(c1ccc2c(Cl)c3c(nc2c1)CCCC3)N1CCN(c2cccc(Cl)c2)CC1 | -25% | -3% | 41% | -2% | 2%[59 µM]
CC(C)CC1NC(=O)N(CC(=O)Nc2cc(S(=O)(=O)N3CCOCC3)ccc2Cl)C1=O (centres undefined) | 1% | 3% | 45% | . | .
CCOc1ccc(Nc2cc(=O)oc3ccccc23)cc1 | -15% | 15% | 19% | 71µM* | 14%
O=Cc1ccc(-c2ccccc2OC(F)(F)F)o1 | 3% | 15% | 21% | -2% | 18%
Oc1ccc(Cl)c2cccnc12 | 18µM* | 10% | 9% | . | 24%[59 µM]
CCOC(=O)C1CCCN(C(=O)CC(C)c2ccccc2)C1 (centres undefined) | -11% | 1% | 25% | 5% | 11%[12.7 µM]
O=C1c2ccccc2C(Nc2cccnc2)N1Cc1ccc2c(c1)OCO2 (centres undefined) | -17% | -8% | 12% | 2% | ?
